Source: PubChem
HP1b chromo inh = HP1-beta chromodomain-methylated histone interaction inhibition. AlphaScreen HP1-beta / biotin-H3K9me3 peptide binding. actives 0.56% (n = 390,000). Potency, µM (highest dose often 114 µM), inactives show at the top dose activity change, negative = inhibition, hits mostly inhibitors. AID 540317; also: nearly all actives have a fitted effect of over 70% in size
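AlphaScreen: HP1-beta (50 nM) preformed 30 min with biotin-H3(1-18)K9me3 peptide (50 nM) in PBS pH 7.4, 0.01% Tween-20. Compound added for 30 min at RT, then streptavidin donor/nickel chelate acceptor beads (10 ug/mL) for 30 min.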
PLK1 PBD inh = blocks phosphopeptide binding to human PLK1 polo-box domain; AID 720504; Plk1 PBD binding of FITC phosphopeptide, fluorescence polarization; Potency, µM, without a hit: max response, negative = inhibition, usual class: inhibitors; actives 2.8% (n = 360,000); also: series mostly up to about 57 µM; % is scaled to controls: 0 for no effect and ±100 for the full control effect; nearly all actives have a fitted effect of over 65% in size
JMJD2A Tudor = blocks the human JMJD2A Tudor domain; O75164; AlphaScreen JMJD2A-Tudor / H3K4me3 peptide binding; Potency, µM (series often up to 114 µM), inactives show at the top dose activity change, negative = inhibition, actives largely listed as inhibitors; actives 4.4% (n = 390,000); AID 504339; also: % is scaled to controls: 0 for no effect and ±100 for the full control effect; nearly all actives have a fitted effect of over 50% in size
BAZ2B inh = blocks human BAZ2B; Q9UIF8; AlphaScreen BAZ2B-H3K14Ac peptide displacement; Potency, µM (titrated, usually from 114 µM), inactives show at the top dose activity change, negative = inhibition, most hits filed as inhibitors; actives 4.4% (n = 360,000); AID 504333; also: % is scaled to controls: 0 for no effect and ±100 for the full control effect; nearly all actives have a fitted effect of over 60% in size
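Complex of BAZ2B and biotin-H3K14Ac (50 nM apiece) forms over 30 min at RT, then faces library compounds up to 110 uM for another 30 min; AlphaScreen beads added, 20 min dark incubation, luminescence read.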
G9a block = blocks human histone lysine methyltransferase G9a; Q96KQ7; AID 504332; actives 8.8% (n = 350,000); G9a H3K9 monomethylation, AlphaScreen, 2 h; Potency, µM (highest dose often 102 µM), without a hit: at the top dose activity, negative = inhibition, actives largely listed as inhibitors; also: % is scaled to controls: 0 for no effect and ±100 for the full control effect; nearly all actives have a fitted effect of over 75% in size
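G9a (20 nM) preincubated 15 min RT with compounds, then 500 nM biotinylated H3K9 peptide and 20 uM SAM added; 2 h RT reaction. Monomethyl-H3K9 product detected by AlphaScreen with anti-H3K9me1 antibody, streptavidin donor and anti-rabbit IgG acceptor beads.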
VDR inhibitor = inhibitors of human vitamin D receptor; Potency, µM, for inactives: max response, negative = inhibition, actives largely listed as inhibitors; VDR-SRC2-3 peptide fluorescence polarization, 2 h; AID 504847; actives 0.93% (n = 400,000); also: % is scaled to controls: 0 for no effect and ±100 for the full control effect
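FP read-out; VDR + SRC2-3 coactivator peptide; 23 nl compound by pintool; 2 h RT incubation; reagents held at 4 deg C, protected from light.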
* marks the source's active call; other numbers are inactive results; ? = inconclusive; · = no result given; [ ] = remark or other dose. Sampled rows, rich in hits. Any-hit rate of the full collection: about 11%. Calls follow the shape of the dose curve; as a rule, active = well fitted curve in the direction sought with a large enough effect; inconclusive = small, poorly fitted or top-dose-only effect, or another doubt; inactive = no such curve, though single readings can be large; an effect the other way counts as inactive or inconclusive. Potency is read from the fitted curve at half-maximal effect.

SMILES	HP1b chromo inh	PLK1 PBD inh	JMJD2A Tudor	BAZ2B inh	G9a block	VDR inhibitor
CCC(C)NC(=O)c1sc2ncccc2c1-n1c(C)ccc1C (stereo not drawn)	2%[57 µM]	·	-15%	-7%	-5%[59 µM]	1%
CCn1cc(/C=C(\NC(=O)c2ccc(OC)c(OC)c2)C(=O)N2CCOCC2)c2ccccc21	18%	27µM*	?	?	?	-25%
CCN(CC(=O)Nc1ccccc1C(F)(F)F)C(=O)c1ccc2[nH]c3c(c2c1)CC(C)CC3 (stereo not drawn)	-25%	-9%	?	?	9%[12.7 µM]	1%
Cn1c(CNc2ccccc2O)nc2ccccc21	2%	-11%	?	?	3.5µM*	2%
CCCCNC(=O)c1ccc(NC(=O)CC2SC(N3CCCC3)=NC2=O)cc1 (stereo not drawn)	27%	-9%	3%	-2%	15%[12.7 µM]	3%
COc1ccc(-c2nnc3n2N=C(C)CS3)cc1	?	-3%	0%	-20%	11%[12.7 µM]	1%
C=CCNC(=S)NNC(=O)c1cccnc1	28%	-9%	-18%	-11%	-1%	-7%
Cn1c(=O)c([N+](=O)[O-])c(-n2ccnc2)c2ccccc21	7%	-6%	-20%	-14%	?	20µM*
CCOC(=O)c1c(NC(=O)c2cc(CC(C)C)on2)sc(C(C)=O)c1C	0%	?	5%	-5%	7.9µM*	?
CCOC(=O)c1cc2occc2n1CC(=O)Nc1ccc(OC)cc1OC	-7%	?	?	?	40µM*	-9%
Cn1nnc(NC(=S)NC(=O)c2cc(Cl)ccc2Cl)n1	-3%	-26%	-5%	?	3.5µM*	-7%
CN(C)c1nc(C(=O)O)nc(N2CCOCC2)n1	0%	-2%	32µM*	-28%	?	7%
CCOCCCn1c(=S)[nH]c2cc(C(=O)NCCc3ccccc3)ccc2c1=O	39%	-12%	-32%	-17%	17%	-12%
O=C1C2=C(Nc3ccccc3SC2c2ccco2)c2ccccc21 (stereo not drawn)	22µM*	?	35µM*	35µM*	?	3%
CCCn1c(C(CO)Nc2nc(-c3cccc(Br)c3)cs2)nc2ccccc21 (stereo not drawn)	-6%	-7%	?	?	45µM*	-14%
CCOC(=O)c1cnc(SCc2nc(N)nc(Nc3ccc(C)cc3)n2)nc1N	55%	?	-15%[11.4 µM]	-11%	18µM*	-18%
CSc1cccc(-c2nnc(NC(=O)c3ccc4c(c3)OCCO4)o2)c1	19%[57 µM]	·	-6%	13%	73%[59 µM]	7%
NC(=O)CC[C@@H]1NC(=O)[C@@H]2CCCN2C(=O)c2cc([N+](=O)[O-])cc(I)c2NCCC[C@@H](C(=O)NC(CC(=O)O)C(N)=O)NC1=O (stereo partly drawn)	21%	-1%	-12%	-3%	?	-2%
O=C(c1cccc(F)c1)N1CCC2(CCCN(c3cccc(-c4ccccc4)c3)C2)CC1	·	·	·	·	0%[12.7 µM]	-14%
COc1ccc(-n2c(COc3ccc4c(c3)OCO4)nnc2SCC(=O)O)cc1	21%	-9%	-21%	-27%	50µM*	7%
O=C(O)c1ccc(/C=N/NC(=O)C2CC2(c2ccccc2)c2ccccc2)cc1 (stereo not drawn)	·	·	·	-25%	1%	·
COc1cc(C(=O)Nc2ccc(S(=O)(=O)N(C)c3ccccc3)cc2)cc(OC)c1OC	21%	2%	-12%	-6%	10%[59 µM]	2%
Cc1cc(C)cc(Cn2ncc3c4sc(C)cc4n(C)c3c2=O)c1	·	·	-27%	·	·	·
O=C(O)Cn1nc(-c2ccccc2)cc1-c1ccccc1	0%	21µM*	?	5%	·	?
CC12CC3CC(C)(C1)CC(C(=O)NCc1cccnc1)(C3)C2	48%	-8%	-5%	12%	·	0%
Cc1ccc(CCNC(=O)c2sc3nc4n(c(=O)c3c2C)CCC4)cc1	5%	11µM*	?	-36%	22%	?
CC(C)(C)OC(=O)Cc1nnc(C(C(=O)OCc2ccccc2)c2ccccc2)o1 (stereo not drawn)	·	·	10%	·	·	·
COc1ccccc1C(=O)NC(CCSC)C(=O)OCC(=O)N1CCN(S(=O)(=O)c2ccc(C)cc2)CC1 (stereo not drawn)	-4%	-6%	-26%	·	·	-25%
